From PubChem BioAssay
CYP2C19 act: activators of human cytochrome P450 2C19 | P33261 | recombinant CYP2C19, luciferin-H EGE luminescence; stronger effect = higher value; 0 = fully inhibited enzyme, 1 = untreated enzyme | activation factor at 5 µM | 96,000 tested, under 10 active | AID 1025;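 active means activation factor of at least 2 at 5 µM in the primary screen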
Target sequence (P33261 whole entry, looked up): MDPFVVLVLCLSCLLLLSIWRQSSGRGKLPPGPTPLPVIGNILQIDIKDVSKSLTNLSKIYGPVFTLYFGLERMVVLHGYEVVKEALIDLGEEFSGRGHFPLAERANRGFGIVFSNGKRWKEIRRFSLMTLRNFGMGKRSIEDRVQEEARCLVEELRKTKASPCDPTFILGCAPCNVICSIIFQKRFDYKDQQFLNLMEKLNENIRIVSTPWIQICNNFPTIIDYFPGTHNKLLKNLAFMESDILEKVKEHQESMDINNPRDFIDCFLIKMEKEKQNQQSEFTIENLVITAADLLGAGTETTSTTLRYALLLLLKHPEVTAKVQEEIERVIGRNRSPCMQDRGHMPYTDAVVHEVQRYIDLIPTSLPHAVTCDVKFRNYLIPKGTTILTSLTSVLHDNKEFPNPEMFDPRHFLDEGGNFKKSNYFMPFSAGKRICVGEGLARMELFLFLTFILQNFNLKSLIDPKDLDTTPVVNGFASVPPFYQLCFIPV
CYP2C19 inhib: blocks human cytochrome P450 2C19 | CYP2C19 Supersomes, luciferin-H EGE luminescence, 30 min | AID 778 | P33261 | inhibition, % at 5 µM | 96,000 tested, 21% active;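 active means CYP2C19 inhibition above a set limit at 5 µM in the primary screen, cut at about 50% in these data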
PostGolgi ctrl: yeast control strain growth, post-Golgi counter-screen; 98,000 tested, 5% active; efflux-deficient yeast background strain, growth absorbance A615, 16 h; inhibition, % at 10 µM
CYP2C9 act: CYP2C9 (human) activation; AID 1024; activation factor at 5 µM; P11712; recombinant CYP2C9, luciferin-H conversion, luminescence; stronger effect = higher value; factor 1 = untreated enzyme, 0 = blocked; 96,000 tested, 1.4% active;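 active means activation factor of 2 or more for CYP2C9 at a 5 µM dose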
CYP2C9 inh: blocks human cytochrome P450 2C9. 96,000 tested, 20% active. inhibition, % at 5 µM. CYP2C9 Supersomes, luciferin-H conversion, luminescence. AID 777. P11712;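 active means blocking of liver enzyme CYP2C9 beyond about 50% at 5 µM, limit read from the data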
PostGolgi yeast: growth inhibition of a yeast mutant, post-Golgi transport screen; post-Golgi transport phenotypic cell assay; inhibition, % at 10 µM; 98,000 tested, 0.9% active; AID 739;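 further: yeast cells grown in 1536-well plates; yeast grown about 18 h at 30C before absorbance read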
Large screens that a line does not name were inactive. Shown are actives, neighbours in structure and some others; about 32% of the full set was active somewhere. Unless noted, no stated cut-off is given here; in the data, active means inhibition above about 30%; inactive means the rest.

O=C(CSc1ncccn1)NCc1ccccc1	none
COc1ccc(CNC(=O)c2cnn3c(C(F)F)cc(C)nc23)cc1OC	CYP2C19 inhib 57
CCOC(=O)N1CCC(N(CCOC)C(=O)Nc2ccc(Cl)cc2)CC1	none
CCOC(=O)C1CCCN(C(=O)C2c3ccccc3Oc3ccccc32)C1 (configuration not stated)	CYP2C19 inhib 97, CYP2C9 inh 64
Cn1c(=O)c2c(nc(SCC(=O)OCc3ccccc3)n2C)n(C)c1=O	PostGolgi ctrl 33.9, CYP2C9 inh 80.1
C=C(C)CSc1nnc2n(C)c(=O)c3c4c(sc3n12)CCC4	CYP2C19 inhib 55, CYP2C9 inh 56
COc1ccc(-c2nnc(CSc3nnc(-c4ccncc4)n3C3CCCCC3)o2)cc1OC	none
O=c1cc[nH]c2cccc(Cc3ccccc3)c12	none
CCOC(=O)CNC(=O)Cn1cnc2c(nnn2-c2cccc(Cl)c2)c1=O	none
CCC(C)N1C(=O)/C(=C/c2c(NCCCOC(C)C)nc3c(C)cccn3c2=O)SC1=S (configuration not stated)	CYP2C9 inh 57
Cc1ccc(C(=O)NCCCn2ccnc2)cc1[N+](=O)[O-]	CYP2C19 inhib 73.6, CYP2C9 inh 81.6
CCCCCCOc1cccc(N)c1	CYP2C19 inhib 64
Cc1ccc(OCc2ccc(C(=O)N3CCOCC3)cc2)cc1C	CYP2C19 inhib 71
COc1cc(CCC(=O)OCc2nnc(-c3ccccc3)o2)cc(OC)c1OC	CYP2C19 inhib 64, CYP2C9 inh 82
CC(=O)c1c(C)[nH]c(C(=O)OCC(=O)N2CCN(S(=O)(=O)c3ccc(C)cc3C)CC2)c1C	CYP2C19 inhib 61, CYP2C9 inh 50
COC(=O)c1ccccc1NC(=O)COC(=O)CSCC(=O)N1CCOCC1	none
Cc1ccc(-c2nc(C)sc2CC(=O)NCc2ccco2)cc1	CYP2C19 inhib 56
CCC(=O)OCc1c(C(F)(F)F)nn(C)c1Sc1ccc(Cl)cc1	CYP2C19 inhib 75.2, CYP2C9 inh 60.4
CCc1ccc(NC2=CC(=O)CC(c3ccco3)C2)cc1 (configuration not stated)	CYP2C19 inhib 53.7, CYP2C9 inh 52.6
COc1ccc(-c2nc3c(=O)n(C)c(=O)[nH]c3n2CCc2ccccc2)cc1	CYP2C9 inh 72.1
Cc1cc(C(=O)N2CCC(Cc3ccccc3)CC2)ccc1[N+](=O)[O-]	CYP2C19 inhib 77.8
Cc1ccccc1C(=O)NN(C)c1nc2ccccc2nc1C(F)(F)F	none
COc1ccc(S(=O)(=O)C(C#N)c2nc3ccccc3nc2N2CCCC(C)C2)cc1 (configuration not stated)	CYP2C19 inhib 86, CYP2C9 inh 93
Cc1ccc(CCC(=O)Nc2ccc(S(N)(=O)=O)cc2)o1	none
Cc1sc(N/N=C/C=C/c2ccccc2)nc1-c1ccccc1	none
CCOC(=O)NC(=O)CSc1nnc(C)s1	none
CCOC(=O)c1sc(NC(=O)C2CC=CCC2C(=O)O)nc1C (configuration not stated)	none
Cn1c(=O)[nH]c(=O)c2c1nc(N1CCN(c3ccccc3)CC1)n2CCSc1ncccn1	none
O=C(O)COc1ccc(=O)n(-c2ccccc2)n1	none
Cc1cc2c(C)cc(=O)oc2c2c1NCCC2	CYP2C9 act 3.1
CC(C)Cn1c(N)c(C(=O)COC(=O)C2=COCCO2)c(=O)n(C)c1=O	none (no result: CYP2C19 act, CYP2C19 inhib, CYP2C9 act, CYP2C9 inh)
COc1ccc(-c2nnc(CSc3nc4ccccc4c(=O)n3CC(C)C)o2)cc1OC	CYP2C19 inhib 91.8, CYP2C9 inh 96.6
Cc1ccccc1C(=O)c1c[nH]c(C(=O)NCc2ccco2)c1	none
Cc1ccc(C2CC(C(F)(F)F)n3nc(C(=O)NCc4ccco4)cc3N2)cc1 (configuration not stated)	PostGolgi ctrl 32
Cc1ccc(S(=O)(=O)N(C)CCCC(=O)NCc2ccc3c(c2)OCO3)cc1	CYP2C19 inhib 82, CYP2C9 inh 76
COc1cccc(-c2nc(CS(=O)CC(=O)NC3CCCC3)c(C)o2)c1 (configuration not stated)	CYP2C9 inh 57
CN(C=O)CP(=O)(O)CN1CCCCC1	none
C=CCn1c(CSCc2ccc(Cl)cc2)nnc1SCC(=O)NCc1ccccc1	CYP2C19 inhib 87, CYP2C9 inh 81
COc1ccc(OC)c(NC(=O)C2CC(=O)n3ncnc3N2)c1 (configuration not stated)	none
O=C(O)CN1CCN(Cc2ccc(F)cc2Cl)C1=O	none (no result: CYP2C19 act, CYP2C19 inhib, CYP2C9 act, CYP2C9 inh)
Cc1c(C(=O)NCc2cccnc2)oc2ccc(S(=O)(=O)N3CCC4(CC3)OCCO4)cc12	none
Cc1cc(C)nc(Sc2c(C)nn(-c3ccccc3)c2C)n1	CYP2C19 inhib 91.3
O=S(=O)(Nc1ccc(Cc2ccncc2)cc1)c1cccs1	CYP2C19 inhib 100, CYP2C9 inh 99
CCOC(=O)c1ccc(CNC(=O)CSc2nnnn2-c2ccc(Cl)cc2)o1	none
Cc1cc(C)c(N2CCN(S(=O)(=O)N3CCCCCC3)CC2)c(C)c1	CYP2C19 inhib 80.0, CYP2C9 inh 73.0
Clc1ccc(-c2noc(CSc3nnc(Cc4cccs4)n3-c3ccccc3)n2)cc1	none
C=CCNc1nc(SCC=C)nc2ccsc12	none
CC(=O)Nc1ccc(NC(=O)C(C)n2nc([N+](=O)[O-])c(Br)c2C)cc1 (configuration not stated)	none
Cc1ccc(C(C(=O)NCc2ccco2)N(C(=O)CNC(=O)c2cccs2)c2ccc(C)cc2C)cc1 (configuration not stated)	none
Clc1nnc2ccc(-c3ccccc3)nn12	none
CCOc1ccc(CC(=O)Nc2c(C(=O)Nc3ccccc3)oc3ccccc23)cc1OCC	none
CCOC(=O)N1CCC(NC(=O)CC(NS(=O)(=O)c2ccc(C)cc2)c2ccco2)CC1 (configuration not stated)	CYP2C9 inh 59
Cc1ccc(-n2nnc3c(=O)n(Cc4ccccc4C)cnc32)cc1	none
CCCCNS(=O)(=O)c1ccc2nc(SCC(=O)c3ccccc3OC)[nH]c2c1	CYP2C19 inhib 94, CYP2C9 inh 94
COC(=O)CN(c1ccccc1F)S(=O)(=O)c1ccccc1	none
CCn1c(COc2ccc(Cl)cc2)nnc1SCC(=O)Nc1ccc2c(c1)OCCO2	none
Cc1cc(C(=O)OCC(=O)Nc2ccc(F)cc2)c(C)o1	CYP2C19 inhib 60.9
CCOC(=O)c1cnc(SCC(=O)c2ccc3c(c2)OCCO3)nc1N	CYP2C9 inh 52
CC(=O)c1cccc(NC(=O)N2CCCC2C(=O)Nc2cccc(C)c2)c1 (configuration not stated)	CYP2C9 inh 53
Cc1cc(=O)[nH]c(SCC(=O)Nc2nc(-c3ccccc3)cs2)n1	CYP2C9 inh 59.7
COc1cccc(NC(=O)CSCC(=O)O)c1	none
COC(=O)c1cc(NC(=O)CN(c2ccc3c(c2)OCO3)S(C)(=O)=O)ccc1Cl	CYP2C19 inhib 93.2, CYP2C9 inh 92.6
CCC(=O)c1cc(F)c(N2CCN(S(=O)(=O)c3ccccc3)CC2)cc1C	none
CNc1nc(N2CCc3ccccc32)ncc1F	CYP2C19 inhib 82
CCNC(=S)Nc1ccc(N(c2ccccc2)C(C)C)cc1	none
